Experiment [1] is described as follows: APR_HepG2_NuclearSize_24hr: Apredica 24-hour HepG2 Assay for Nuclear Size (AID 2282907). The note with it: high-content imaging, actives raise or lower the signal. The method in brief: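 Compounds in DMSO (final 0.5%) were added to human HepG2 hepatoma cells at ten concentrations up to 200 uM for 24 hr. Fixed nuclei were stained with Hoechst 33342, and nuclear diameter was quantified from automated images.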

The nature of experiment [2]: APR_HepG2_CellLoss_24hr: Apredica 24-hour HepG2 Assay for Cell Loss (AID 2282908). The note with it: high-content imaging. The method in brief: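 Cell number is quantified by fluorescence imaging of Hoechst 33342-stained nuclei following dosing at 0.39–200 uM in 0.5% DMSO. Curves are fitted in both directions from the DMSO baseline.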
Experiment [3] is described as follows: APR_HepG2_MicrotubuleCSK_24hr: Apredica 24-hour HepG2 Assay for Microtubule CSK Stabilty (AID 2282909). As to conditions: HepG2 microtubule cytoskeleton imaging, actives raise or lower the signal. The method in brief:
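Steps: dose HepG2 for 24 h (0.39–200 uM, 0.5% DMSO); fix 30 min in 3.7% formaldehyde at room temperature; permeabilize; stain alpha-tubulin 60 min; image microtubule cytoskeleton at 20x. Signal change fitted in both directions relative to DMSO.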

Experiment [4] in a line: APR_HepG2_MitoticArrest_24hr: Apredica 24-hour HepG2 Assay for Mitotic Arrest (AID 2282910). As to conditions: high-content imaging, actives raise or lower the signal. The method, boiled down: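 HepG2 cells, 24 h exposure at 0.39-200 uM (10 concentrations, duplicate, 0.5% DMSO). Fixed, stained for phospho-histone H3 with Hoechst; imaged by high-content microscopy, bidirectional fit versus DMSO.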

A short description of experiment [5]: APR_HepG2_MitoMembPot_24hr: Apredica 24-hour HepG2 Assay for Mitochondrial Membrane Potential (AID 2282911). The note with it: imaging, actives raise or lower the signal. The method in brief:
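HepG2 human liver cells were exposed 24 hr to compounds at 0.39–200 uM (final DMSO 0.5% v/v) in duplicate. MitoTracker Red CMXRos (250 nM, 30 min) was loaded before formaldehyde fixation; fluorescence was imaged by ArrayScan HCS and fitted bidirectionally versus DMSO.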

Experiment [6] can be described thus: APR_HepG2_MitoMass_24hr: Apredica 24-hour HepG2 Assay for Mitochondrial Mass (AID 2282912). As to conditions: high-content imaging, actives raise or lower the signal. The method, boiled down:
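The liver line HepG2 was dosed in duplicate across a 0.39–200 uM series, with final DMSO held at 0.5% v/v, and harvested at 24 hr. High-content imaging measured mitochondrial dye staining.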

Experiment [7] can be described thus: APR_HepG2_p53Act_24hr: Apredica 24-hour HepG2 Assay for p53 Activation (AID 2282913).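 Also: p53 protein immunofluorescence averaged per cell in HepG2 with Hoechst nuclei.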 As to conditions: high-content imaging, actives raise or lower the signal. The method, boiled down:
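HepG2 cells exposed 24 hr to compounds at 0.39–200 uM (10 concentrations, duplicate), final DMSO 0.5% v/v. After formaldehyde fixation and Triton permeabilization, p53 was immunolabeled (sheep anti-p53, Cy5 secondary) with Hoechst 33342 nuclear counterstain, then imaged by high-content fluorescence microscopy.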

Experiment [8] in a line: APR_HepG2_CellLoss_72hr: Apredica 72-hour HepG2 Assay for Cell Loss (AID 2282915). As to conditions: high-content imaging. The method, boiled down: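 HepG2 cells exposed 72 h to compound at 0.39–200 uM (10 concentrations, duplicate) in 0.5% DMSO. Fixed with 3.7% formaldehyde and Hoechst 33342-stained. Imaged at 20x; nuclear count gives cell number, fitted bidirectionally versus DMSO.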

Experiment [9] is described as follows: APR_HepG2_P-H2AX_72hr: Apredica 72-hour HepG2 Assay for H2AX Phosphorylation (AID 2282916).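 Also: phospho-histone H2A.x immunostain intensity per cell marking DNA damage.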 As to conditions: imaging, actives raise or lower the signal. The method, boiled down: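 Following 72 hr treatment with 0.39–200 uM compound, HepG2 cells were formaldehyde-fixed, permeabilized and stained for phospho-H2A.x; signal was measured by high-content imaging and fitted bidirectionally against DMSO controls.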

Experiment [10] in a line: APR_HepG2_MitoMembPot_72hr: Apredica 72-hour HepG2 Assay for Mitochondrial Membrane Potential (AID 2282917). As to conditions: imaging, actives raise or lower the signal. The method in brief:
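HepG2 cells dosed 72 hr with compound at 0.39–200 uM in duplicate, 0.5% v/v DMSO final. Mitochondria stained with 250 nM MitoTracker Red CMXRos for 30 min before formaldehyde fixation, imaged by high-content fluorescence; bidirectional fit versus DMSO.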

A short description of experiment [11]: APR_HepG2_MitoticArrest_72hr: Apredica 72-hour HepG2 Assay for Mitotic Arrest (AID 2282918). As to conditions: high-content imaging, actives raise or lower the signal. The method in brief:
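HepG2 cells were exposed for 72 hr to compound at 0.39–200 uM (10 concentrations, duplicate) in 0.5% v/v DMSO, fixed in 3.7% formaldehyde, immunostained for phospho-histone H3 with Hoechst 33342 and imaged by high-content fluorescence; bidirectional fits versus DMSO.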

A short description of experiment [12]: APR_HepG2_MicrotubuleCSK_72hr: Apredica 72-hour HepG2 Assay for Microtubule CSK Stabilty (AID 2282919). The note with it: HepG2 microtubule cytoskeleton, high-content imaging, actives raise or lower the signal. The method, boiled down:
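HepG2 cells were exposed 72 hr to compound at 0.39–200 uM in duplicate (0.5% DMSO final), then fixed and permeabilized. Alpha-tubulin immunofluorescence was imaged by high-content microscopy, with bidirectional fitting against DMSO and taxol as positive control.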

Experiment [13] is described as follows: APR_HepG2_P-H2AX_24hr: Apredica 24-hour HepG2 Assay for H2AX Phosphorylation (AID 2282920). The note with it: high-content imaging, actives raise or lower the signal. The method in brief: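 HepG2 human liver cells were exposed for 24 hr to compounds at 0.39–200 uM in duplicate, with 0.5% v/v DMSO final. Fixed cells were immunostained for phospho-histone H2A.x plus Hoechst 33342, imaged by HCS fluorescence, and fitted bidirectionally against DMSO.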

Experiment [14] can be described thus: APR_HepG2_StressKinase_72hr: Apredica 72-hour HepG2 Assay for Stress Kinase (AID 2282921). As to conditions: HepG2 stress kinase (phospho-c-Jun) imaging, actives raise or lower the signal. The method, boiled down: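 Fluorescence intensity of Cy3-tagged anti-phospho-c-Jun antibody, quantified per cell from Hoechst-defined nuclei across six images per well, served as the read-out following 72 h exposure (0.39–200 uM, 0.5% v/v DMSO).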

Experiment [15] can be described thus: APR_HepG2_StressKinase_24hr: Apredica 24-hour HepG2 Assay for Stress Kinase (AID 2282922). As to conditions: HepG2 stress kinase (phospho-c-Jun) imaging, actives raise or lower the signal. The method, boiled down: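 HepG2 cells exposed 24 h to 0.39–200 uM compound in duplicate (0.5% v/v DMSO final). Cells fixed in 3.7% formaldehyde, permeabilized and immunostained for phospho-c-Jun; read by high-content fluorescence imaging, fitted bidirectionally against DMSO.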

A short description of experiment [16]: APR_HepG2_MitoMass_72hr: Apredica 72-hour HepG2 Assay for Mitochondrial Mass (AID 2282924).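 Also: MitoTracker Red CMXRos stain intensity per cell imaged as mitochondrial mass.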 As to conditions: high-content imaging, actives raise or lower the signal. The method, boiled down:
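HepG2 cells dosed 72 hr at 0.39–200 uM (0.5% DMSO), in duplicate. MitoTracker Red CMXRos 250 nM loaded 30 min before formaldehyde fixation; high-content fluorescence imaging, bidirectional fit versus DMSO.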

A short description of experiment [17]: APR_HepG2_NuclearSize_72hr: Apredica 72-hour HepG2 Assay for Nuclear Size (AID 2282925). The note with it: high-content imaging, actives raise or lower the signal. The method in brief: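 HepG2 cells dosed 72 h at 0.39–200 uM (10 concentrations, duplicate) in 0.5% v/v DMSO final. Fixed, Hoechst 33342-stained nuclei imaged; nuclear diameter measured by automated image analysis. Bidirectional fit versus DMSO.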

Experiment [18] is described as follows: APR_HepG2_CellCycleArrest_72hr: Apredica 72-hour HepG2 Assay for Cell Cycle Arrest (AID 2282914). The note with it: high-content imaging, actives raise or lower the signal. The method, boiled down:
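HepG2 cells were exposed to compounds at 0.39–200 uM (0.5% v/v DMSO final, duplicates) for 72 hr, fixed in 3.7% formaldehyde, permeabilized and stained with Hoechst 33342. Nuclear DNA content was quantified by high-content imaging; gain or loss of signal was fitted bidirectionally against DMSO.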

Experiment [19] in a line: APR_HepG2_p53Act_72hr: Apredica 72-hour HepG2 Assay for p53 Activation (AID 2282923).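 Also: average cellular p53 protein immunofluorescence intensity in HepG2 cells.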 As to conditions: high-content imaging, actives raise or lower the signal. The method in brief: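 HepG2 monolayers receive test compounds in duplicate at ten concentrations (0.39 through 200 uM) for 72 hr. They are then formaldehyde-fixed, antibody-labelled for p53, Hoechst-stained and imaged, with activity fitted bidirectionally versus DMSO.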

Experiment [20] in a line: APR_HepG2_StressKinase_1hr: Apredica 1-hour HepG2 Assay for Stress Kinase (AID 2282906). The note with it: HepG2 stress kinase (phospho-c-Jun) imaging, actives raise or lower the signal. The method in brief: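 HepG2 cells dosed 0.39-200 uM (0.5% DMSO) for 1 h, then formaldehyde-fixed. Stress kinase read by phospho-c-Jun immunofluorescence using high-content imaging; bidirectional fit vs DMSO.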

SMILES strings stand for the structures. Activity calls are given as the source filed them. The calls were made as follows: active = hit-call score of the fitted dose curve at least 0.9, where 1 is the maximum; inactive = score below 0.9.

What is called AC50 is the concentration giving half of the maximal activity seen.

Turning to `CCCOC(=O)c1ccc(C(=O)OCCC)nc1`, the call in [1], in [2], in [3], in experiment [4], in experiment [5] and in experiment [6] was inactive. The result in experiment [7], in [8], in [9], in experiment [10], in experiment [11] and in experiment [12] was inactive. Further, the compound was classed as inactive in experiment [13], in [14], in experiment [15], in experiment [16] and in [17].
`COCCO`: the compound was called inactive in [1], in experiment [2], in [4], in experiment [5], in experiment [6] and in experiment [7]. The compound was classed as inactive in [18], in experiment [8], in experiment [9], in experiment [10], in experiment [11] and in experiment [12]. Moreover, the compound was classed as inactive in experiment [13], in [14], in experiment [15], in experiment [19] and in experiment [17].
Regarding `CCCCOC(=O)[C@@H](C)Oc1ccc(Oc2ccc(C(F)(F)F)cn2)cc1`, the result in experiment [1], in [2], in [3], in experiment [4], in experiment [5] and in experiment [6] was inactive. Besides, the outcome in [7], in [18], in [8], in experiment [9], in [10] and in [11] was inactive. Further, the compound was classed as inactive in [12], in experiment [13], in [14], in experiment [15] and in [17].
Consider `CCOC(=O)C(C)Oc1ccc(Oc2nc3ccc(Cl)cc3o2)cc1` (stereo not drawn), for which the outcome in experiment [20], in [1], in experiment [2], in experiment [3], in experiment [4] and in [5] was inactive. In addition, the compound was classed as inactive in experiment [6], in [7], in experiment [18], in [9], in experiment [10] and in experiment [11]. Moreover, the outcome in experiment [12], in [13], in experiment [14], in [19], in experiment [16] and in experiment [17] was inactive. Besides, the AC50 in [8] is 90.1 µM (active).
Consider `CC(C)(C)[C@@H](O)[C@@H](Cc1ccc(Cl)cc1)n1cncn1`, for which the call in experiment [1], in [2], in experiment [3], in experiment [4], in [6] and in [7] was inactive. Also, the compound was called inactive in experiment [18], in [9], in experiment [10], in experiment [11], in [12] and in experiment [13]. Further, the outcome in [14] and in [17] was inactive. In addition, the AC50 in experiment [5] was 15.8 µM (active); in [8], 33.4 µM (active).
`CCCCCCC(C)OC(=O)COc1nc(F)c(Cl)c(N)c1Cl` (stereo not drawn): the compound was classed as inactive in [1], in experiment [2], in experiment [4], in experiment [5], in [6] and in [7]. Further, the result in [8], in experiment [9], in [10], in experiment [11], in experiment [13] and in [14] was inactive. Further, the result in experiment [15], in experiment [16] and in experiment [17] was inactive. Further, the AC50 in experiment [3] is 116 µM (active); in [12], 106 µM (active).

Values taken from PubChem BioAssay (EPA / NIEHS).
